Test systems include NCI-H23 lung; NCI-H226 lung; NCI-H322M lung; HOP-62 NSCLC; NCI-H460 lung; HOP-92 NSCLC; NCI-H522 lung; A549/ATCC NSCLC; 786-0 renal; COLO 205 colon; DU-145 prostate; K-562 leukemia; MALME-3M melanoma; MDA-MB-231 breast; RXF 393 renal; SF-268 CNS; SF-295 CNS; SF-539 CNS; UACC-257 melanoma; M14 melanoma.
Assay in all cases: NCI-60 one-dose screen, 48 h (100 = growth as untreated, 0 = no growth, -100 = all killed)
Settings in all cases: 10 µM unless noted

About 83,000 compounds went through this panel and 20% of them were active in at least one assay; those are over-represented in the sample as a whole.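 48-hour exposure, single concentration, 96-well plates; percent growth endpoint where 0 means no net growth. Active: below 10.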 Values without a mark were called inactive. The source made the active and inactive calls.

Take `COc1cc(Cc2cc(OC)c(O)c(OC)c2)cc(OC)c1O`: the growth in the test with NCI-H23 lung was 87.6%; in the test on NCI-H226 lung it was 106%; with NCI-H322M lung it was 94.2%; with HOP-62 NSCLC, 88.9%; in the test with NCI-H460 lung it was 99.1%; in the test on HOP-92 NSCLC it was 89.6%. In addition, the growth with NCI-H522 lung is 56.5%; in the test on A549/ATCC NSCLC it was 84.1%; with 786-0 renal it was 107%; in the test on COLO 205 colon it was 109%; in the test with DU-145 prostate, 117%; in the test with K-562 leukemia it was 20.1%. Further, the growth in the test on MALME-3M melanoma was 86%; in the test with MDA-MB-231 breast, 95.2%; in the test with RXF 393 renal, 86.3%; in the test on SF-268 CNS it was 105%; with SF-295 CNS, 62.2%; in the test with SF-539 CNS it was 101%. The growth in the test on UACC-257 melanoma is 89.3%; with M14 melanoma, 75.3%.

For the compound `Cc1ccccc1N1CCN(C(=S)c2ccccc2)CC1`, the growth was 81.3% in the test with NCI-H23 lung; 92.1% in the test with NCI-H226 lung; 102% in the test on NCI-H322M lung; 95.2% in the test with HOP-62 NSCLC; 92.4% in the test on NCI-H460 lung; 97.9% in the test on HOP-92 NSCLC. Further, the growth in the test with NCI-H522 lung was 47.8%; with A549/ATCC NSCLC it was 87.4%; in the test with 786-0 renal, 103%; in the test on COLO 205 colon it was 106%; with DU-145 prostate, 114%; in the test on K-562 leukemia, 107%. Besides, the growth is 103% with MALME-3M melanoma; 93.9% in the test on MDA-MB-231 breast; 96.6% in the test on RXF 393 renal; 105% in the test on SF-268 CNS; 69.5% in the test on SF-295 CNS; 94.7% with SF-539 CNS. The growth in the test on UACC-257 melanoma was -18% (active); in the test with M14 melanoma, 101%.

On to `COc1ccc(Oc2ccc(/C=C/C(=O)c3ccc(OC)c(OC)c3)cc2)cc1`, for which the growth is 83.7% in the test with NCI-H23 lung; 90.9% in the test with NCI-H226 lung; 86.7% in the test on NCI-H322M lung; 118% in the test on HOP-62 NSCLC; 93.9% in the test on NCI-H460 lung; 83.7% with HOP-92 NSCLC. The growth in the test on NCI-H522 lung is 57.4%; in the test on A549/ATCC NSCLC it was 81.8%; in the test with 786-0 renal, 103%; in the test with COLO 205 colon it was 91.9%; in the test with DU-145 prostate, 76.6%; with K-562 leukemia, 66%. Also, the growth is 92.9% in the test with MALME-3M melanoma; 94.3% with MDA-MB-231 breast; 101% in the test with RXF 393 renal; 97.1% in the test with SF-268 CNS; 87% in the test with SF-295 CNS; 100% with SF-539 CNS. The growth with UACC-257 melanoma is 78.6%; with M14 melanoma, 92.9%.

Turning to `CSc1ccc2c3c(n(CCCn4ccnc4)c(=O)c2c1)-c1ccccc1C3=O`, the growth in the test with NCI-H23 lung is 30.7%; in the test on NCI-H226 lung it was 69.2%; in the test on NCI-H322M lung, 71.7%; with HOP-62 NSCLC, 34.7%; in the test on NCI-H460 lung, 11.5%; with HOP-92 NSCLC it was 83.2%. The growth with NCI-H522 lung was 19.3%; with A549/ATCC NSCLC it was 47.9%; in the test on 786-0 renal, 20.4%; with COLO 205 colon, 57.9%; in the test on DU-145 prostate it was 28.5%; in the test with K-562 leukemia it was 35.6%. Also, the growth is 87.8% in the test on MALME-3M melanoma; 91.4% in the test on MDA-MB-231 breast; 46.3% in the test on RXF 393 renal; 31.7% in the test with SF-268 CNS; 12.1% in the test on SF-295 CNS; 4.89% (active) with SF-539 CNS. Moreover, the figures for the growth in the test with UACC-257 melanoma and in the test with M14 melanoma were 71% and 26.6%, respectively.

Take `NC(=O)c1ccccc1OCC(=O)Nc1ccc(Cl)c(Cl)c1`: the growth is 104% in the test with NCI-H23 lung; 96.3% with NCI-H226 lung; 96.8% in the test on NCI-H322M lung; 96.8% in the test with HOP-62 NSCLC; 100% in the test on NCI-H460 lung; 88.7% with HOP-92 NSCLC. For the same compound, the growth is 83.1% with NCI-H522 lung; 114% with A549/ATCC NSCLC; 109% in the test with 786-0 renal; 105% in the test with COLO 205 colon; 114% in the test on DU-145 prostate; 91% with K-562 leukemia. For the same compound, the growth with MALME-3M melanoma is 100%; in the test on MDA-MB-231 breast it was 96.1%; in the test on RXF 393 renal it was 104%; with SF-268 CNS it was 107%; in the test on SF-295 CNS it was 98.9%; in the test with SF-539 CNS, 85.1%. For the same compound, the growth with UACC-257 melanoma is 112%; in the test with M14 melanoma, 111%.

Take `CCCN(CCSSCCNc1nc(N(C)O)nc(N(C)O)n1)c1nc(N(C)O)nc(N(C)O)n1`: the growth in the test with NCI-H23 lung is 84%; in the test with NCI-H226 lung, 82.6%; in the test with NCI-H322M lung it was 44.5%; in the test on HOP-62 NSCLC, 24.5%; in the test on NCI-H460 lung it was 28.4%; with HOP-92 NSCLC, 58.3%. In addition, the growth is 65.1% in the test with NCI-H522 lung; 48% with A549/ATCC NSCLC; 70% in the test on 786-0 renal; 24.2% in the test with COLO 205 colon; 54.4% with DU-145 prostate; 157% with K-562 leukemia. The growth with MALME-3M melanoma is 62.1%; with MDA-MB-231 breast, 66.6%; with RXF 393 renal, 72.9%; in the test on SF-268 CNS it was 42.1%; in the test with SF-295 CNS, 48.7%; with SF-539 CNS it was 62.8%. Moreover, the figures for the growth in the test with UACC-257 melanoma and in the test on M14 melanoma were -2.3% (active) and 84.4%, respectively.

As for `CCN(CC)CCn1c2ccc(OC)cc2c2sc3cc(O)ccc3c(=O)c21`, the growth in the test with NCI-H23 lung was 23.9%; with NCI-H226 lung, 112%; in the test with NCI-H322M lung, 34.2%; in the test on HOP-62 NSCLC it was 34.4%; in the test on NCI-H460 lung, 8.17% (active); in the test on HOP-92 NSCLC, 61.8%. Moreover, the growth is 42.2% in the test with NCI-H522 lung; 17.9% in the test on A549/ATCC NSCLC; 26.1% in the test with 786-0 renal; 23% with COLO 205 colon; 42.7% with DU-145 prostate; 6.38% (active) with K-562 leukemia. The growth with MALME-3M melanoma was 34.1%; with MDA-MB-231 breast, 54.1%; in the test on RXF 393 renal, 27.5%; in the test on SF-268 CNS it was 38.5%; in the test on SF-295 CNS, 17.9%; in the test with SF-539 CNS, 25.3%. Moreover, the growth was 78.4% in the test with UACC-257 melanoma and 31.2% with M14 melanoma.

These data come from PubChem BioAssay (NCI).
